Compounds without any hit were thinned out: in the full panel of roughly 83,000, 20% have a hit.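 A percent growth of 40 corresponds to 60% growth inhibition; 0 means no net growth; -100 means all cells died. Active threshold: below 10.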 A number with no mark means an inactive call. Active and inactive are the calls of the source.
test system: LOX IMVI melanoma; test: NCI-60 one-dose screen, 48 h (100 = growth as untreated, 0 = no growth, -100 = all killed); conditions: 10 µM unless noted

Row | Compound | growth
1 | CC1=C(C)C(=O)C(Nc2ccc(C)cc2)=C(Br)C1=O | 29.9%
2 | Cc1ccc(N2CCN(C3=C(Cl)C(=O)c4ncccc4C3=O)CC2)cc1 | -32.6% (active)
3 | COc1ccc2[nH]cc(-c3nc(N)nnc3-c3cn(C)c4ccc(Br)cc34)c2c1 | 35.4%
4 | O=C(/C=C/c1ccccc1Cl)Nc1ncc(Cc2cc(Cl)ccc2Cl)s1 | 35%
5 | CN(C)S(=O)(=O)c1ccc(-c2nc(C(Cl)Cl)nc3cc(-c4ccc(F)cc4)nn23)cc1 | -6.07% (active)
6 | Fc1ccc(-c2cn3c(-c4c[nH]c5ccc(Br)cc45)csc3n2)cc1 | 13.1%
7 | C#Cc1nc(/C=C/CCCCCCC(=O)NO)cs1 | -84.2% (active)
8 | C#C[C@]1(O)CC[C@H]2[C@@H]3CC=C4c5sc(Nc6ncccc6C)nc5CC[C@]4(C)[C@H]3CC[C@@]21C | -78% (active)
9 | CC(C)=CCC[C@](C)(O)[C@H]1CC[C@]2(C)[C@@H]1CC[C@@H]1[C@@]3(C)CC[C@H](N)C(C)(C)[C@@H]3CC[C@]12C | -82.5% (active)
10 | Cc1cc2nc3c4cc(C#N)ccc4n(CCN(C)C)c3nc2cc1C | -55.5% (active)
11 | N#Cc1c(-c2cccs2)cc(-c2cnccn2)nc1SCC(=O)N/N=C/c1ccncc1 | 101%
12 | CCOC(=O)c1cccc(NC2=C(Cl)C(=O)C(C)=C(C)C2=O)c1 | 91.9%
13 | c1ccc(-c2cn3c(-c4c[nH]c5ccccc45)csc3n2)cc1 | 83.7%
14 | Cc1cc(Br)ccc1-n1cc(C#N)c(N)c1C(=O)c1ccc(Br)cc1 | 96.6%
15 | Cn1cc(-c2cc3ncnc(Nc4ccc(NC(=O)Nc5cc(C(C)(C)C)on5)cc4)c3s2)cn1 | 6.08% (active)
16 | Nc1cc(C(=O)N/N=C\c2ccc(OC(F)F)c(OC3CCCC3)c2)nn1CC(O)c1ccccc1 (stereo not given) | 99.1%
17 | COc1ccc(C2CC(c3cccc(OCCCCOc4cccc(C5=NOC(c6ccc(OC)cc6)C5)c4)c3)=NO2)cc1 (stereo not given) | 17.9%
18 | O=C(COc1ccc(/C=C2\C(=O)Nc3ccc(Cl)cc32)cc1)Nc1ccc(Cl)cc1 | 1.2% (active)
19 | Cn1cc(-c2nnc(N)nc2-c2c[nH]c3ccc(F)cc23)c2cc(Br)ccc21 | 29%
20 | C[C@H](Nc1ncnc2ccc(-c3cnc(Cl)c(NS(C)(=O)=O)c3)cc12)c1ccccc1 | -60.4% (active)

Row | Compound | growth
21 | O=C(CSc1nc2ccccc2c(=O)n1CCc1ccccc1)Nc1ccc(S(=O)(=O)Nc2ccc(Cl)nn2)cc1 | 96.1%
22 | NS(=O)(=O)c1ccc(Nc2nc(N/N=C/C=C/c3ccccc3)nc(Nc3ccccc3)n2)cc1 | 27.3%
23 | O=C1[C@H]2Cc3c([nH]c4ccccc34)[C@H](c3ccc(Br)cc3)N2C(=O)CN1C1CCN(CC2CCCCC2)CC1 | -69.2% (active)
24 | CCc1cc2c(cc1Cl)nc1c(=O)[nH]c(=O)nc-1n2CCOCC(C)(C)C | 71.9%
25 | COc1ccc(-c2nc(C#N)c(N3CCC(S(=O)(=O)N4CCOCC4)CC3)o2)cc1 | 100%
26 | COC(=O)c1ccc(NC2=C(Cl)C(=O)c3nc(C)ccc3C2=O)cc1 | 45.1%
27 | Cc1ccccc1N1CCN(C2=C(Cl)C(=O)c3ncccc3C2=O)CC1 | 1.19% (active)
28 | CC[C@]12C=CCN3CC[C@@]4(c5ccc(OC)cc5N(C)[C@H]4[C@@](O)(C(=O)OC)[C@@H]1OC(=O)CCN1CCc4ccccc4C1)[C@@H]32 | 88.5%
29 | Cc1nc(N)sc1-c1csc(Nc2ccc(C(F)(F)F)cc2)n1 | 6.07% (active)
30 | Cn1cc(-c2nnc(N)nc2-c2c[nH]c3ccc(Br)cc23)c2cc(Br)ccc21 | 101%
31 | C#C[C@]1(O)CC[C@H]2[C@@H]3CC=C4c5sc(N(C)c6ccccc6)nc5CC[C@]4(C)[C@H]3CC[C@@]21C | 67.8%
32 | NS(=O)(=O)c1ccc(Nc2nc(Nc3ccccc3)nc(N3N=C(c4ccc(Cl)cc4)CC3c3ccc(Cl)cc3)n2)cc1 (stereo not given) | 12.6%
33 | O=C(CCCCCCN1CC(=O)N2[C@@H](c3ccc(Cl)s3)c3[nH]c4ccccc4c3C[C@H]2C1=O)NO | -62.7% (active)
34 | CCCCc1nc2c(N)nc3ccccc3c2n1Cc1cccc(CN)c1 | 18.1%
35 | N#C/C(=C\c1ccc(-c2ccc(Cl)c(Cl)c2)o1)C(=O)Nc1ncc(Cc2ccc(Cl)cc2)s1 | -79.8% (active)
36 | O=C(Nc1ccc(Cl)c(C(F)(F)F)c1)Nc1ccc2oc(=O)ccc2c1 | 1.96% (active)
37 | COc1ccc2[nH]cc(/C=N/Nc3ccnc4cc(Cl)ccc34)c2c1 | -92.7% (active)
38 | O=C1Nc2ccccc2/C1=C/c1ccc(OCC(=O)c2ccccc2)cc1 | 94.5%
39 | NS(=O)(=O)c1nnc(/N=C/c2c(O)[nH]c3ccccc23)s1 | 100%
40 | COc1cc(/C=C2/C(=O)Nc3ccc(Cl)cc32)ccc1OCc1ccc(Cl)cc1 | 68.3%

Source: PubChem BioAssay (NCI)
